Drawing on PubChem BioAssay AID493170 (National Center for Advancing Translational Sciences (NCATS), 2011), this text covers Potency for 23 molecules.

Inconclusive results are not listed. Where a call stands in place of a potency, no number is given. Calls of active or inactive are those of the source. The call rests on the fitted dose curve; in most records, active means well fitted inhibition curve with a large enough effect; inconclusive means small, poorly fitted or top-dose-only effect, or effect the other way; inactive means flat fitted curve, though single readings scatter.
Potency means the concentration at half of the fitted maximal effect.

Sequence of Ubiquitin carboxyl-terminal hydrolase 2 (Homo sapiens) (O75604 whole entry, looked up): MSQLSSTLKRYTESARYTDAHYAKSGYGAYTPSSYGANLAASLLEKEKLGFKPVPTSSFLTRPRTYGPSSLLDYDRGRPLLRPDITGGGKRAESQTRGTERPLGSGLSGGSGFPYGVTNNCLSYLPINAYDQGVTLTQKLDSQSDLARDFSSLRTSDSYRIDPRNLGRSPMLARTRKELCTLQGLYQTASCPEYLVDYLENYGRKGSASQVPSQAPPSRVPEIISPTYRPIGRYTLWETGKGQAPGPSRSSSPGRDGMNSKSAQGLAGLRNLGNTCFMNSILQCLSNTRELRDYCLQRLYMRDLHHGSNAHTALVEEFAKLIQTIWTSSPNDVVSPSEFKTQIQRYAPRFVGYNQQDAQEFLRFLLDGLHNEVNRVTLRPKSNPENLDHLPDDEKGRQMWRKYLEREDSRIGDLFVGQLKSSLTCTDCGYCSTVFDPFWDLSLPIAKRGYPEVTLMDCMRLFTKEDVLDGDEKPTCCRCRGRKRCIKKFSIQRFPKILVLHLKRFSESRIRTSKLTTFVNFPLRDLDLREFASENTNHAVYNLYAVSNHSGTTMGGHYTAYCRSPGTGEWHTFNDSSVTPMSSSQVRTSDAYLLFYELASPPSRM

This test deals with Ubiquitin carboxyl-terminal hydrolase 2 (Homo sapiens) (UniProt O75604). Nature of the test: Ub-rhodamine 110 based assay for inhibitors Ubiquitin-specific Protease USP2a. Further: nearly all actives have a fitted effect of over 50% in size. The conditions noted are these: USP2a Ub-rhodamine110 cleavage, fluorescence; series mostly up to 38.3 µM. The essentials:
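5 nM USP2a preincubated with compounds for 30 min at RT in 20 mM Tris-HCl pH 8.0, 2 mM CaCl2, 2 mM beta-mercaptoethanol, 0.05% CHAPS. Cleavage of 150 nM Ub-rhodamine 110 read kinetically (Ex 485/Em 531) for 7 min.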
Take `Cc1ccc(-c2ccc(CCC(=O)O)n2NC(=O)c2cccs2)cc1`: the Potency result is “inactive”.

Take `COc1ccc(-c2[nH]ncc2/C=C(/C#N)C(=O)NC2CCCCC2)cc1`: the Potency result is “inactive”.

With `Cc1ccc(/C(N)=N/OC(=O)Oc2ccccc2)cc1`, the Potency entry was “inactive”.

For `COCCn1c(SCC(=O)Nc2cc(C)on2)nnc1-c1ccccc1`, the Potency result is “inactive”.

Regarding `Cc1c(O)c(CN2CCCC2)cc2c3c(c(=O)oc12)CCC3`, the Potency result is “inactive”.

As for `Cc1cc(C(C)(C)CC(C)(C)C)ccc1OCCOCC[N+](C)(C)Cc1ccccc1`, the Potency entry is “inactive”.

As to `Cc1ccc(-c2c(C#N)c(N)nc3c2CCCCC3)o1`, the Potency result is “inactive”.

Turning to `CC(=O)c1ccc(Nc2ncnc3c2oc2ccccc23)cc1`, the Potency entry was “inactive”.

As to `CCOC(=O)C(=O)Nc1nc(-c2ccc3c(c2)CCN3C(=O)C2CC2)c(C)s1`, the Potency entry was “inactive”.

As for `CC[n+]1c(/C=C/N(C)c2ccccc2)n(-c2ccccc2)c2ccc(-c3nc4ccccc4s3)cc21`, the Potency entry is “inactive”.

As for `Cc1ccc(C(=O)Nc2nnc(CC(=O)N/N=C/c3ccc(O)c(O)c3)s2)cc1`, the Potency was 4.47 µM (active).

For the molecule `CCC(C)c1ccc(O)c(N)c1` (stereo not drawn), the Potency result was “inactive”.

Take `Cc1onc(-c2ccccc2)c1C(=O)N1CCN(C)CC1`: the Potency entry is “inactive”.

As to `O=C(CSc1nccc(=O)[nH]1)N1N=C2/C(=C/c3ccco3)CCCC2C1c1ccco1` (stereo not drawn), the Potency is 10 µM (active).

As to `CN1CCN(Cc2c(O)ccc3c(=O)c(Oc4ccccc4Cl)c(C(F)(F)F)oc23)CC1`, the Potency entry is “inactive”.

With `CC1(C)CC(=O)C2=C(C1)N(Cc1ccco1)C(=O)NC2(C(F)(F)F)C(F)(F)F`, the Potency entry was “inactive”.

`NC(=O)c1ncc(C(F)(F)F)cc1Oc1cccc(F)c1`: the Potency result is “inactive”.

Consider `Cc1cc(NS(=O)(=O)c2ccc(Nc3nc(-c4ccc(C)c(C)c4)cs3)cc2)no1`, for which the Potency was 10 µM (active).

For the molecule `Cc1ccc(NC(=O)COC(=O)c2ccc(NC(=O)CC#N)cc2)cc1S(=O)(=O)N1CCOCC1`, the Potency was 10 µM (active).

Turning to `O=C(Nc1nc(-c2ccco2)c(-c2ccco2)s1)c1ccc(F)cc1F`, the Potency was 10 µM (active).

Regarding `Cn1c(C(=O)NCCN2CCOCC2)cc2c(=O)n(C)c3ccccc3c21`, the Potency entry was “inactive”.

As to `O=C(O)CN1C(=O)/C(=C\c2ccccc2OCc2ccc(Cl)cc2Cl)SC1=S`, the Potency is 10 µM (active).

For the molecule `CC(C)(C)[C@H]1COC(=O)[C@@H](Cc2ccc(F)cc2)C/C=C\C[C@@H](CC(=O)N[C@@H](CO)Cc2ccccc2)C(=O)N1`, the Potency entry is “inactive”.
